# PubChem BioAssay
# Several values for one entry are separate records, joined by “and”; a condition that tells them apart may be missing. Equal entries are not always repeated. Activity calls are given as the source filed them. Unless noted, no stated cut-off is given here; in the data, active means inhibition above about 80%; inactive means the rest.
# Legend:
# [1] = galactose survival enhancers in mitochondrial complex I cybrids – cell-based, galactose medium, ATP luminescence, primary screen (AID 1645843;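 active means z-score of at least 1.8 in each of two replicates, scored against plate mean and spread of sample wells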;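 further: positive z means more ATP and so rescue of galactose-driven cybrid death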); conditions: complex I mutant cybrid cells, 72 h, stronger effect = higher value
# [2] = growth inhibition, single agent or in combination, cell-based, chromothripsis tumors, cisplatin or BGB combos (AID 1671449); conditions: LFS_MB_P medulloblastoma cells;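 further: cells exposed for 96 hours; 0% = vehicle DMSO and 100% = killing by high DMSO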
# [3] = growth inhibition, single agent and combos, cell-based, chromothripsis tumors, cisplatin or BGB combos (AID 1671450); conditions: HDN33 neuroblastoma cells, stronger effect = higher value;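 further: cells exposed to compound for four days; 0% = vehicle DMSO and 100% = cell killing by high DMSO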
# [4] = growth inhibition, single agents and combos, ICB984, cell-based, cisplatin or BGB combos, synergistic combos for chromothripsis tumors (AID 1671451; call rule not given here;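 further: cells exposed for 96 hours before readout; 0% = vehicle DMSO and 100% = killing by high DMSO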); conditions: ICB984 medulloblastoma cells, drug combinations, stronger effect = higher value
# [5] = growth inhibition, single agents and combos, LFS_MB_1R, cell-based, cisplatin or BGB combos, synergistic combos for chromothripsis tumors (AID 1671452); conditions: LFS_MB_1R medulloblastoma cells, stronger effect = higher value;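 further: cells exposed for 96 hours before readout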
# [6] = growth inhibition, single agents and combos, HTB85, cell-based, BGB or cisplatin IC20 combos, synergistic combos for chromothripsis tumors (AID 1671453); conditions: HTB85 osteosarcoma cells, drug combinations, stronger effect = higher value;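 further: cells exposed for 96 hours before readout; 0% = vehicle DMSO and 100% = high DMSO killing control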
# [7] = growth inhibition, single agents and combos, CRL2098, cell-based, BGB or cisplatin IC20 combos, synergistic combos for chromothripsis tumors (AID 1671454); conditions: CRL2098 osteosarcoma cells, drug combinations, stronger effect = higher value;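 further: cells exposed for 96 h before readout; 0% = vehicle DMSO and 100% = killing by high DMSO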
# [8] = growth inhibition, single agents and combos, HD-MB03, cell-based, BGB or cisplatin IC20 combos, synergistic combos for chromothripsis tumors (AID 1671455; in the data active means inhibition above about 83%;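 further: 0% = vehicle DMSO and 100% = high DMSO as cytotoxic control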); conditions: HD-MB03 medulloblastoma cells, stronger effect = higher value
# [9] = growth inhibition, single agents and combos, UWB1.289, cell-based, BGB or cisplatin combos, synergistic combos for chromothripsis tumors (AID 1671456); conditions: UWB1.289 ovarian carcinoma cells, stronger effect = higher value;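 further: cells exposed to compound for four days; 0% = vehicle DMSO and 100% = killing by high DMSO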
# [10] = growth inhibition, single agents and combos, LFS_MB_2R, cell-based, cisplatin combos, synergistic combos for chromothripsis tumors (AID 1671457); conditions: LFS_MB_2R medulloblastoma cells, stronger effect = higher value;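 further: cells exposed to compound for four days before readout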
# [11] = growth inhibition, MDA-MB-436, cell-based, BGB or cisplatin combos, synergistic combos for chromothripsis tumors (AID 1671458; call rule not given here;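 further: cells exposed for 96 hours; 0% = vehicle DMSO and 100% = killing by high DMSO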); conditions: MDA-MB-436 breast carcinoma growth inhibition, drug combinations, stronger effect = higher value
# [12] = UWB1.289_BRCA1 ovarian cancer growth, cell-based, BGB or cisplatin combinations (AID 1671459); conditions: UWB1.289 BRCA1 ovarian carcinoma, drug combinations, stronger effect = higher value
# [13] = drug combination toxicity in non-malignant astrocytes – cell-based, BGB or cisplatin IC20 combos, cytotoxicity control for chromothriptic childhood tumor combination screen (AID 1671460); conditions: Human astrocytes, viability inhibition, drug combinations, at 0.5 µM, stronger effect = higher value;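 further: cells exposed to compounds for 96 hours before viability readout; 0% = vehicle and 100% = killing control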
# [14] = BT084 cell growth, single and combined drugs, ICGC_MB145, cisplatin and BGB IC40 combos (AID 1671461); conditions: BT084 medulloblastoma cells, drug combinations, stronger effect = higher value;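 further: cells exposed to drugs for 96 hours; 0% = vehicle DMSO and 100% = high DMSO full killing control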
# [15] = RCMB18 cell growth, single agent and combined, cisplatin and BGB IC40 combos (AID 1671462); conditions: RCMB18 medulloblastoma cells, stronger effect = higher value;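 further: cells exposed to compound for four days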
# [16] = CRL1545 cell growth, single agent and combined, cisplatin and BGB IC20 combos (AID 1671464); conditions: CRL1545 osteosarcoma cells, stronger effect = higher value;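 further: cells exposed to compound for 96 hours before readout; 0% = vehicle DMSO and 100% = high DMSO killing control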
# [17] = measured here: combination with BGB IC40, at 0.05 µM
# [18] = measured here: with BGB IC20 combination, at 0.5 µM
# [19] = measured here: with cisplatin IC20 combination, at 0.5 µM
# [20] = measured here: combination with cisplatin, at 0.5 µM
# [21] = measured here: combination with cisplatin, at 5 µM
compound,measurement,setting,value
CNCc1cn(C2CCN(CCC(C)CC(C)(C)C)CC2)nn1 (stereo not given),z-score,[1],-0.49 (inactive)
Cc1nc2cc(C(=O)N3CCN(C)C(=O)C3)ccc2s1,z-score,[1],-0.24 (inactive)
CN(C)CCNC(=O)c1cccn2c(=O)c3cc4ccccc4cc3nc12,inhibition,"[2]; at 0.5 µM, stronger effect = higher value",-18% (inactive) and -22.8% (inactive)
same,inhibition,"[2]; measured here: combination with BGB IC20, at 0.005 µM",-22.4% and -7.9%
same,inhibition,"[2]; measured here: combination with BGB IC40, at 0.005 µM",-33.3% and -28%
same,inhibition,[2]; [17],-30.9% and 0.948%
same,inhibition,"[2]; measured here: combination with cisplatin, at 0.5 µM, stronger effect = higher value",-27.4% and -25.4%
same,inhibition,"[2]; measured here: combination with cisplatin, at 5 µM, stronger effect = higher value",25.9% and 73.9%
same,inhibition,"[3]; BGB combo, at 5 µM",58.1% and 71.8%
same,inhibition,[3]; at 0.5 µM,4.02% (inactive) and 16.5% (inactive)
same,inhibition,"[3]; cisplatin combo, at 5 µM",63.6% and 83.1%
same,inhibition,[3]; [18],-3.52% and 15.5%
same,inhibition,[3]; [19],5.98% and 5.66%
same,inhibition,"[3]; single agent, at 5 µM",67.9% and 86.2%
same,inhibition,"[4]; BGB IC20 combo, at 0.005 µM",-2.65% and -7.73%
same,inhibition,"[4]; BGB IC40 combo, at 0.005 µM",-19% and -46.8%
same,inhibition,"[4]; BGB IC40 combo, at 0.05 µM",29.2% and 25.5%
same,inhibition,[4]; at 0.5 µM,-22.7% (inactive) and -19.3% (inactive)
same,inhibition,"[4]; cisplatin combo, at 0.05 µM",25.8% and 22.5%
same,inhibition,"[4]; cisplatin combo, at 0.5 µM",-35.6% and -11.2%
same,inhibition,"[4]; cisplatin combo, at 5 µM",-26.2% and -47.1%
same,inhibition,"[4]; measured here: 5 uM single agent, at 5 µM",-15.3% and -26.1%
same,inhibition,[5]; at 0.5 µM,-22.6% (inactive) and -0.28% (inactive)
same,inhibition,[5]; [17],-22.9% and -35.5%
same,inhibition,[5]; [20],-29.9% and 26.6%
same,inhibition,[5]; [21],66.5% and 90.2%
same,inhibition,[6]; at 0.5 µM,-6.94% (inactive) and -9.64% (inactive)
same,inhibition,"[6]; measured here: with BGB IC20, at 0.5 µM",10% and -19.8%
same,inhibition,"[6]; measured here: with BGB IC20, at 5 µM",24.9% and 50.6%
same,inhibition,"[6]; measured here: with cisplatin IC20, at 0.5 µM",-22.5% and -20.8%
same,inhibition,"[6]; measured here: with cisplatin IC20, at 5 µM",24% and 36.1%
same,inhibition,"[6]; single agent, at 5 µM",45.2% and 66.6%
same,inhibition,[7]; at 0.5 µM,2.28% (inactive) and -30.7% (inactive)
same,inhibition,"[7]; measured here: combination with BGB at IC20, at 0.5 µM",-26.7% and 2.29%
same,inhibition,"[7]; measured here: combination with cisplatin at IC20, at 0.5 µM",7.69% and -23.9%
same,inhibition,[8]; at 0.5 µM,0.57% (inactive) and 18.1% (inactive)
same,inhibition,"[8]; measured here: combo with BGB at IC20, at 0.5 µM",5% and 20.5%
same,inhibition,"[8]; measured here: combo with cisplatin at IC20, at 0.5 µM",-3.84% and 18.8%
same,inhibition,[9]; at 0.5 µM,10.9% (inactive) and 15.8% (inactive)
same,inhibition,"[9]; measured here: inhibition with BGB combination, at 0.05 µM",-15.6% and -22%
same,inhibition,"[9]; measured here: inhibition with cisplatin combination, at 0.05 µM",-3.25% and -14.4%
same,inhibition,[10]; at 0.5 µM,-28.9% (inactive) and -23.7% (inactive)
same,inhibition,[10]; [20],-34.7% and -23.8%
same,inhibition,[10]; [21],-8.3% and 23.4%
same,inhibition,[11]; at 0.5 µM,-19.8% (inactive) and -0.82% (inactive)
same,inhibition,"[11]; measured here: BGB combination, at 0.5 µM",-29.6% and -21.4%
same,inhibition,"[11]; measured here: BGB combination, at 5 µM",5.41% and 28.4%
same,inhibition,"[11]; measured here: cisplatin combination, at 0.5 µM",-39.6% and -3.6%
same,inhibition,"[11]; measured here: cisplatin combination, at 5 µM",-6.72% and 54.3%
same,inhibition,"[12]; BGB combination, concentration series, at 5 µM",35.7% and 58.1%
same,inhibition,[12]; at 0.5 µM,9.64% (inactive) and 20.1% (inactive)
same,inhibition,"[12]; cisplatin combination, concentration series, at 5 µM",60% and 77.2%
same,inhibition,[13],16.8% (inactive) and 32.4% (inactive)
same,inhibition,[13]; measured here: combo with BGB IC20,18.7% and 31.3%
same,inhibition,[13]; measured here: combo with cisplatin IC20,0.257% and 17.6%
same,inhibition,[14]; at 0.5 µM,-10% (inactive) and -13.6% (inactive)
same,inhibition,"[14]; cisplatin combination, at 0.5 µM",-8.31% and -7.28%
same,inhibition,"[14]; cisplatin combination, at 5 µM",-110% and 45.2%
same,inhibition,"[14]; measured here: BGB IC40 combination 0.05 uM, at 0.05 µM",-36.7% and -32.1%
same,inhibition,"[14]; single agent, at 5 µM",-53.7% and -33.8%
same,inhibition,[15]; at 0.5 µM,-4.43% (inactive) and -8.03% (inactive)
same,inhibition,"[15]; cisplatin combo, at 5 µM",24.5% and 56.4%
same,inhibition,"[15]; measured here: BGB IC40 combination, at 0.05 µM",-9.99% and -6.24%
same,inhibition,[15]; [20],-30.6% and 30.2%
same,inhibition,"[15]; single agent, at 5 µM",-2.75% and -32%
same,inhibition,[16]; at 0.5 µM,6.65% (inactive) and -6.99% (inactive)
same,inhibition,[16]; [18],19.7% and -21.2%
same,inhibition,[16]; [19],-1.47% and 0.101%
same,inhibition,"[16]; single agent, at 0.05 µM",-9.51% and -11.2%
same,inhibition,"[16]; single agent, at 5 µM",37.2% and 93.5%
